Results on 17 compounds are retold here after ChEMBL document CHEMBL1961873, “Compounds: GSK PKIS; Assays: Nanosyn kinase panel” (2012).

Experiment [1] addresses Glycogen synthase kinase-3 beta (Homo sapiens) (UniProt P49841). The note with it: at 1 µM.
Experiment [2] has as its target Homeodomain-interacting protein kinase 1 (Homo sapiens) (UniProt Q86Z02). The note with it: at 0.1 µM.
For experiment [3] the target is unchanged. The note with it: at 1 µM.
The target of experiment [4] is T1, Homeodomain-interacting protein kinase 4 (Homo sapiens) (UniProt Q8NE63).
T1 sequence (whole entry): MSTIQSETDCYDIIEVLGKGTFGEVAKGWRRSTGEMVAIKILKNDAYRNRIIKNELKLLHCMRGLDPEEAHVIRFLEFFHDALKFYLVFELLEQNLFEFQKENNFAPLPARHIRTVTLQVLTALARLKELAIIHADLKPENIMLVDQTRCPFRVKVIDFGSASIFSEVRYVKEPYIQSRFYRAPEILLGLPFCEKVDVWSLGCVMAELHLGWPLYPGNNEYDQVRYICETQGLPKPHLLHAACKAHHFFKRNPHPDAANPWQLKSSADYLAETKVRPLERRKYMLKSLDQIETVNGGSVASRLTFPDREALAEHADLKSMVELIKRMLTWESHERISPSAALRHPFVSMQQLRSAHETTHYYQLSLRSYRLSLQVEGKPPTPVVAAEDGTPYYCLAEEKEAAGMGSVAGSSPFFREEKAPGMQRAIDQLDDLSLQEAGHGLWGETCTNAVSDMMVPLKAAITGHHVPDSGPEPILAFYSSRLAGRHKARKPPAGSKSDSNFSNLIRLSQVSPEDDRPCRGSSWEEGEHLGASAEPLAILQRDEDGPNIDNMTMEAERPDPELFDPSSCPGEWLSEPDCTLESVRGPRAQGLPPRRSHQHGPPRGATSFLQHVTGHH
The note with it: at 0.1 µM.

For experiment [5], the target named is T1, Homeodomain-interacting protein kinase 4 (Homo sapiens). The note with it: at 1 µM.
In experiment [6] the target is Mitogen-activated protein kinase 9 (Homo sapiens) (UniProt P45984). The note with it: at 0.1 µM.
The target is the same in experiment [7]. The note with it: at 1 µM.
The target in experiment [8] is Mitogen-activated protein kinase 1 (Homo sapiens) (UniProt P28482). The note with it: at 0.1 µM.
Experiment [9] has the same target. The note with it: at 1 µM.
In experiment [10] the target is Mitogen-activated protein kinase 3 (Homo sapiens) (UniProt P27361). The note with it: at 0.1 µM.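 Note: each value is a mean inhibition figure.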
Sequence of Mitogen-activated protein kinase 3 (Homo sapiens) (P27361 whole entry): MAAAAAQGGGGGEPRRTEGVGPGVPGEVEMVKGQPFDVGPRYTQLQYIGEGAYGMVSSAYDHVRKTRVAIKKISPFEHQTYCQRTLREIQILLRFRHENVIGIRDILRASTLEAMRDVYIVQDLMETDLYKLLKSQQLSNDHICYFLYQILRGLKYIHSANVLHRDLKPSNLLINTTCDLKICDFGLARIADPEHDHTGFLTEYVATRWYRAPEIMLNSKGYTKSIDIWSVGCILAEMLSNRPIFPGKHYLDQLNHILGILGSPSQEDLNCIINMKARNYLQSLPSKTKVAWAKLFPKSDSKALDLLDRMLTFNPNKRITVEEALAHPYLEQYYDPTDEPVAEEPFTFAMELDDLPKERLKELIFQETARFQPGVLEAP

Sequence of Mitogen-activated protein kinase 9 (Homo sapiens) (P45984 whole entry, looked up): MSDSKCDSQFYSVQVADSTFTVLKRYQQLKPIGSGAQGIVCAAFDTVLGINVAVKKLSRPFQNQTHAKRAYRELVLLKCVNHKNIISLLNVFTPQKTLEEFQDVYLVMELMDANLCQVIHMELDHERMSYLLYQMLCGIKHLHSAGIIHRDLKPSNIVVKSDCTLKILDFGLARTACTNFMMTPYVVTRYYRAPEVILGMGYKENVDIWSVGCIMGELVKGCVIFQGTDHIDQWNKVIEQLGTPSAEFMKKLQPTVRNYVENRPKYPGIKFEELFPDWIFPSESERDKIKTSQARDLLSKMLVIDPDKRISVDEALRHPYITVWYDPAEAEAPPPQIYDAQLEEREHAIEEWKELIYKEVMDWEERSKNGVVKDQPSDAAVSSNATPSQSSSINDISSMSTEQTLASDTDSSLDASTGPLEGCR
Sequence of Mitogen-activated protein kinase 1 (Homo sapiens) (P28482 whole entry): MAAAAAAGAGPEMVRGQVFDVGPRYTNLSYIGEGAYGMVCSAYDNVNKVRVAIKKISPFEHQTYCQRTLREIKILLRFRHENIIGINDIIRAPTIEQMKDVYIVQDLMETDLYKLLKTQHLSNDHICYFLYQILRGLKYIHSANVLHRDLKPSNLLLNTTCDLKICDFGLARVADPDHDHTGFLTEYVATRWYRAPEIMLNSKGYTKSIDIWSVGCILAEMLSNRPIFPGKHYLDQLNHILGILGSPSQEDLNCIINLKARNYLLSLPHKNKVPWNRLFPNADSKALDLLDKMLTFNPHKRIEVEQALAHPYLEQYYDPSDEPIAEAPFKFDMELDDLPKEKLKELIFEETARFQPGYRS
Sequence of Glycogen synthase kinase-3 beta (Homo sapiens) (P49841 whole entry, looked up): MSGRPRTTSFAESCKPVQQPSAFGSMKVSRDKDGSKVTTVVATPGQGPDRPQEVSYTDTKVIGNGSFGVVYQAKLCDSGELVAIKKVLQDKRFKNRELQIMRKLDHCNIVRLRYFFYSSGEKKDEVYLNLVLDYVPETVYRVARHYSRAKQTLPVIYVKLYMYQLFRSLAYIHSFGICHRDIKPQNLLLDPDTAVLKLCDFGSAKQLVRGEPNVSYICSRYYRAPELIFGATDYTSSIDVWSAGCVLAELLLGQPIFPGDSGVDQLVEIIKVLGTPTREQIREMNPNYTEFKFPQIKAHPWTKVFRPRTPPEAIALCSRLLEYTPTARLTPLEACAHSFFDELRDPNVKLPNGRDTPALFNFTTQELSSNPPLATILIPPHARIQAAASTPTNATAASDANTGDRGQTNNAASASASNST
Sequence of Homeodomain-interacting protein kinase 1 (Homo sapiens) (Q86Z02 whole entry, looked up): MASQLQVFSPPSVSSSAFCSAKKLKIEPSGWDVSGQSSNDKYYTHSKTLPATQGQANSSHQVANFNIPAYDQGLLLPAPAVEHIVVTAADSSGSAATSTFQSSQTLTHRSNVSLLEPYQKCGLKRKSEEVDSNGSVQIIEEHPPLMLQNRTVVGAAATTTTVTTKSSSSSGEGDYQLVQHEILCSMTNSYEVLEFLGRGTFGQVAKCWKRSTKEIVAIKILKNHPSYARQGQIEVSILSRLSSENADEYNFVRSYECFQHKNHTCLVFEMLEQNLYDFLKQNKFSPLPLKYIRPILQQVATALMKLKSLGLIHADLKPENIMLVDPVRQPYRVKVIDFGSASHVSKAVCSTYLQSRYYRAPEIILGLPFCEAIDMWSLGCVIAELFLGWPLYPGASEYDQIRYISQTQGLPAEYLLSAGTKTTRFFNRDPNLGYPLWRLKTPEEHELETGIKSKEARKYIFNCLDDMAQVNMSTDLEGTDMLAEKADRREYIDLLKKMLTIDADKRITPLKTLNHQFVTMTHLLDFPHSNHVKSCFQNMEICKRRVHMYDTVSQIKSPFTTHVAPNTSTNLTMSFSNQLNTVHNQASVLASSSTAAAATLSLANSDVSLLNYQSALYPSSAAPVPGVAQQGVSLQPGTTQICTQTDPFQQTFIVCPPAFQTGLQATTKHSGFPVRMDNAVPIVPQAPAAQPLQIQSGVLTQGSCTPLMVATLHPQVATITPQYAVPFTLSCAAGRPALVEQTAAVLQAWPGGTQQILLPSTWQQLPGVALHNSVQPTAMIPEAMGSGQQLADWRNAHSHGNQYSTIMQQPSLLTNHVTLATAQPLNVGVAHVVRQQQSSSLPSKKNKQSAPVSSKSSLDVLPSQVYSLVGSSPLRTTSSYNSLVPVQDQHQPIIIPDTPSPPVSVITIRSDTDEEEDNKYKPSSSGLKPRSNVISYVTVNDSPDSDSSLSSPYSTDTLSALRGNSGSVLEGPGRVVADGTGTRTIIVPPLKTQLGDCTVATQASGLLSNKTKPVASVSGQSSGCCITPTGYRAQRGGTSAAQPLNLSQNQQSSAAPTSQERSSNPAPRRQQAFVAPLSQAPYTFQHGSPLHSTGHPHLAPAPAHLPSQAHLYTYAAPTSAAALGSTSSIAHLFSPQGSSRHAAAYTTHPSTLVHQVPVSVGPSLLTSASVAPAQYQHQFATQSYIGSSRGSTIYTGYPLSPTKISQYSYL

On to `COC(=O)Nc1nc2cc(Oc3ccc(NC(=O)Nc4cccc(Br)c4)cc3)ccc2[nH]1`, for which the inhibition (commonly the drop in the measured response relative to a control, in per cent) in experiment [1] is 6.86%; in experiment [2], -0.71%; in [3], 2.41%; in experiment [4] it was 8.37%; in [5], 19.5%; in experiment [6], 3.12%. Also, the inhibition in experiment [7] turned out to be 4.83%; in [8], 2.82%; in experiment [9] it was 2.49%; in experiment [10], 2.94%.
For the compound `CN(C)c1cc2c(Nc3ccc4c(cnn4Cc4ccccc4)c3)ncnc2cn1`, the inhibition was 4.25% in [1]; -0.5% in experiment [2]; 2.06% in experiment [3]; 0.72% in experiment [4]; 0.89% in experiment [5]; 2.84% in [6]. The inhibition in [7] worked out at 2.39%; in experiment [8] it was 1.31%; in [9], 3.41%; in [10], 0.27%.
As for `Cc1nc(-c2ccccc2)n2nc(NCCCN3CCOCC3)ncc12`, the inhibition came to 18.5% in experiment [1]; 0.72% in experiment [2]; 13.3% in experiment [3]; 1.88% in experiment [4]; 14.4% in experiment [5]; 1.8% in [6]. Moreover, the inhibition in experiment [7] came out at 5.36%; in [8], 3.31%; in experiment [9] it was 6.13%; in experiment [10], 4.27%.
With `NS(=O)(=O)c1ccc(-c2cc3ccncc3cc2OCc2ccccc2)cc1`, the inhibition in experiment [1] came out at 3.98%; in experiment [2], 1.69%; in experiment [3] it was 4.62%; in experiment [4], 3.58%; in experiment [5], 6.62%; in [6] it was 3.39%. Besides, the inhibition came to 6.21% in [7], 5.32% in experiment [8], 3.37% in experiment [9] and 4.03% in experiment [10].
For the compound `CN(C)C(=O)O[C@H]1CN[C@H](C#Cc2cc3ncnc(Nc4ccc(OCc5cccc(F)c5)c(Cl)c4)c3s2)C1`, the inhibition in [1] was 4.1%; in experiment [2] it was -0.07%; in [3] it was 0.31%; in [4], 0.17%; in experiment [5], 1.29%; in experiment [6], 2.26%. Besides, the inhibition is 6.8% in [7], -0.55% in [8], 2.89% in experiment [9] and 1.44% in [10].
Take `N#Cc1c(NC(=O)c2ccccc2F)sc2c1CCCC2`: the inhibition in [1] was -0.09%; in experiment [2], -4.32%; in [3], -0.26%; in [4], -0.44%; in experiment [5], 1.41%; in experiment [6], -2.15%. The inhibition in experiment [7] was 2.33%; in [8] it was -0.94%; in experiment [9], -1.13%; in experiment [10] it was -1.39%.
Consider `CCn1c(-c2nonc2N)nc2ccc(F)cc21`, for which the inhibition in experiment [1] worked out at 3.37%; in experiment [2], 2.6%; in [3] it was 2.13%; in experiment [4] it was 2.47%; in experiment [5] it was 3.5%; in experiment [6], 5.8%. The inhibition worked out at 7.99% in experiment [7], 6.8% in [8], 8.85% in experiment [9] and 6.33% in experiment [10].
For the compound `CCS(=O)(=O)c1ccc(OC)c(Nc2ncc(-c3cccc(OC)c3)o2)c1`, the inhibition was 11.2% in experiment [1]; 7.9% in experiment [2]; 48.3% in experiment [3]; 19.5% in experiment [4]; 65.7% in experiment [5]; 3.19% in [6]. The inhibition in [7] was 6.62%; in experiment [8], 1.59%; in experiment [9], 1.18%; in [10] it was -0.18%.
Regarding `Cc1ccc2c(-c3ccnc(Nc4cccc(C(F)(F)F)c4)n3)c(-c3ccccc3)nn2n1`, the inhibition in experiment [1] is 76%; in experiment [2] it was 0.33%; in experiment [3] it was 3.87%; in experiment [4], 1.36%; in experiment [5], 13.5%; in experiment [6] it was 30.1%. For the same compound, the inhibition in experiment [7] was determined as 82.2%; in [8], 6.13%; in experiment [9], 9.3%; in experiment [10] it was 5.72%.
For the compound `NC(=O)c1cccc(Nc2nccc(Nc3cccc(F)c3)n2)c1`, the inhibition is 15.8% in [1]; -3.17% in [2]; 5.3% in [3]; 0.35% in experiment [4]; 8.46% in experiment [5]; 0.09% in [6]. For the same compound, the inhibition in experiment [7] was 8.39%; in experiment [8] it was 0.99%; in [9] it was 2.19%; in experiment [10], -0.06%.
On to `CC(C)c1ccc(Nc2nccc(-c3cnn4ncccc34)n2)cc1`, for which the inhibition was 75.4% in experiment [1]; 57.9% in experiment [2]; 87.8% in experiment [3]; 11.2% in experiment [4]; 50.6% in experiment [5]; 5.25% in [6]. The inhibition in [7] amounted to 27%; in experiment [8], 3.14%; in experiment [9], 9.29%; in experiment [10] it was 0.92%.
For `N#Cc1cccc(Nc2nccc(-c3cnn4ncccc34)n2)c1`, the inhibition was found to be 88.1% in [1]; 82.9% in experiment [2]; 89.3% in [3]; 79.9% in [4]; 88.1% in [5]; 10.4% in experiment [6]. Also, the inhibition was 44.3% in experiment [7], 15.6% in experiment [8], 59.4% in [9] and 8.27% in experiment [10].
As for `CN1CCN(C(=O)c2ccc(NC(=O)Nc3ccc(N(C)c4ccnc(Nc5ccc(CS(C)(=O)=O)cc5)n4)cc3)cc2)CC1`, the inhibition was 4.51% in experiment [1]; -3.22% in experiment [2]; 5.55% in experiment [3]; 0.53% in [4]; 9.14% in experiment [5]; 0.8% in [6]. Besides, the inhibition was determined as 12.4% in experiment [7], 1.77% in experiment [8], 11.2% in experiment [9] and 2.64% in [10].
With `Cc1ccc(NC(=O)CC2CC2)cc1-c1ccc(C(=O)NCC2CC2)cc1`, the inhibition in [1] is 3.08%; in experiment [2], -0.11%; in [3], 1.56%; in experiment [4] it was 2.64%; in experiment [5] it was 4.19%; in [6], 3.4%. The inhibition in experiment [7] is 3.8%; in [8], 2.01%; in experiment [9], 3.96%; in [10], 5.26%.
On to `COc1cccc(-n2ncc3c(N/N=C/c4ccc(C)cc4)ncnc32)c1`, for which the inhibition turned out to be 47% in experiment [1]; 1.58% in experiment [2]; 13.3% in [3]; 3.16% in experiment [4]; 11.4% in [5]; 8.36% in experiment [6]. The inhibition in experiment [7] was 11.6%; in experiment [8], 6.17%; in experiment [9], 7.67%; in experiment [10], 4.71%.
As for `COc1cc2ncnc(Nc3ccc4c(cnn4Cc4ccccc4)c3)c2cc1OC`, the inhibition in experiment [1] was 7.35%; in experiment [2], -5.38%; in [3], -0.46%; in experiment [4] it was -0.51%; in experiment [5], 0.79%; in experiment [6], 0.52%. Further, the inhibition in [7] is 1.98%; in [8], 2.88%; in experiment [9], 4.22%; in experiment [10] it was 1.19%.
`CS(=O)(=O)CCNCc1nc(-c2ccc3ncnc(Nc4ccc(OCc5cccc(C(F)(F)F)c5)cc4)c3c2)cs1`: the inhibition in experiment [1] was 4.85%; in experiment [2], -1.73%; in experiment [3] it was 0.09%; in experiment [4], -0.35%; in experiment [5], 0.46%; in [6] it was 2.97%. The inhibition in experiment [7] is 6.45%; in [8] it was 1.69%; in experiment [9], 1.79%; in experiment [10], 2.89%.
